# From article PMC7862700, “An all-to-all approach to the identification of sequence-specific readers for epigenetic DNA modifications on cytosine”
# Legend:
# Experiment in all cases: DAPPL (digital affinity profiling via proximity ligation, sequencing); 10 mM Tris-HCl pH 7.5, 50 mM NaCl, 1 mM DTT, 4% glycerol, room temperature, 30 min; GST-TFs on glutathione beads, 16-mer random dsDNA library, 0.1% formaldehyde crosslink after washing; high values mean tight binding
# Conditions in all cases: protein: recombinant; tags: N-terminal GST; dsDNA, one strand shown
# ELK1 = target: T1, ELK1 (Homo sapiens, UniProt P19419 1-428)
# T1 sequence: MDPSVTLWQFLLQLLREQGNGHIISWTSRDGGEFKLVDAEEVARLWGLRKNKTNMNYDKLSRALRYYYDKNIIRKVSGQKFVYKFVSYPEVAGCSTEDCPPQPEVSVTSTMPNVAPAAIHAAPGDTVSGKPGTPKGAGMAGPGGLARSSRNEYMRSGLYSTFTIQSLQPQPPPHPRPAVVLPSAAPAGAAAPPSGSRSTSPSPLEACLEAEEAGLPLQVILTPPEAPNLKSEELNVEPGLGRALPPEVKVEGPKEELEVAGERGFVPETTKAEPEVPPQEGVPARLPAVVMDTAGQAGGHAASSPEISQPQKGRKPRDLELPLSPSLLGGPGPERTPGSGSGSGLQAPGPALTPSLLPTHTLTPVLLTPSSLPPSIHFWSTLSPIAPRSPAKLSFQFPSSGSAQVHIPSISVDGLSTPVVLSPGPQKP
# Outline: (§1)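 Sequencing on an Illumina NextSeq500 followed washing, crosslinking with 0.1% formaldehyde, proximity ligation (BsaI/T4 ligase, 1 h, 37 °C) and PCR amplification of pools that had been incubated for 30 min at room temperature with 200 nmole of a random double-stranded 16-mer DNA library in Tris/NaCl/DTT/glycerol buffer. Each pool held DNA-barcoded human transcription factors, expressed in yeast as GST fusions and captured on glutathione beads, plus a tag-only sample. Binding signal is a hexamer's read frequency for a factor divided by its frequency in the tag-only sample.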
# GABPA = target: T2, GABPA (Homo sapiens, UniProt Q06546 1-454)
# T2 sequence: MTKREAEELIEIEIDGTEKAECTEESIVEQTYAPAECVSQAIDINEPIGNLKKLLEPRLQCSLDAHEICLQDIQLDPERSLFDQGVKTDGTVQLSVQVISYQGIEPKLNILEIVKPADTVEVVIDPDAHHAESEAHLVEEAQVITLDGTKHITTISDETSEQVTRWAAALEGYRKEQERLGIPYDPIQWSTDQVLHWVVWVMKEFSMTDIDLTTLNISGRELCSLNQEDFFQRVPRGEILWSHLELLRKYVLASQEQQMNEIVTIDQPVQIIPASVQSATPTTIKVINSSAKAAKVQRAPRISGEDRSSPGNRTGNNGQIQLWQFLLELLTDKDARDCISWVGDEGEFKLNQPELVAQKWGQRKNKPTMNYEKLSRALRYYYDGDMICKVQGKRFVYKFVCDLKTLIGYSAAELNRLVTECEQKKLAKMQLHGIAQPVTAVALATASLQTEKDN
# Outline: as §1
# ERG = target: T3, ERG (Homo sapiens, UniProt P11308 1-479)
# T3 sequence: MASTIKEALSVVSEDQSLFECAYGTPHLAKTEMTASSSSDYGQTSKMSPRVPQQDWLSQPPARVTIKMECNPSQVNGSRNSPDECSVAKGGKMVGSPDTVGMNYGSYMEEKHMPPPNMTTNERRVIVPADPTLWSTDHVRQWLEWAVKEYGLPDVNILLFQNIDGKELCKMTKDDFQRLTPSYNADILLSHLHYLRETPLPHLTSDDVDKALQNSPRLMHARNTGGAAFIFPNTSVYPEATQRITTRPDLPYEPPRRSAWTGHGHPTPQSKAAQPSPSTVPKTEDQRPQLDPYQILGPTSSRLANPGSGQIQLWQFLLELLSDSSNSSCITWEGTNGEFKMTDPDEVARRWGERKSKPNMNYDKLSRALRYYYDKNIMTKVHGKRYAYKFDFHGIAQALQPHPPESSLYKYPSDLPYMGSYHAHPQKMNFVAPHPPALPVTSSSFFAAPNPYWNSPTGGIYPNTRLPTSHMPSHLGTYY
# Outline: as §1
# ELF1 = ELF1 (Homo sapiens, UniProt P32519 1-619)
# ELF1, sequence (P32519 whole entry): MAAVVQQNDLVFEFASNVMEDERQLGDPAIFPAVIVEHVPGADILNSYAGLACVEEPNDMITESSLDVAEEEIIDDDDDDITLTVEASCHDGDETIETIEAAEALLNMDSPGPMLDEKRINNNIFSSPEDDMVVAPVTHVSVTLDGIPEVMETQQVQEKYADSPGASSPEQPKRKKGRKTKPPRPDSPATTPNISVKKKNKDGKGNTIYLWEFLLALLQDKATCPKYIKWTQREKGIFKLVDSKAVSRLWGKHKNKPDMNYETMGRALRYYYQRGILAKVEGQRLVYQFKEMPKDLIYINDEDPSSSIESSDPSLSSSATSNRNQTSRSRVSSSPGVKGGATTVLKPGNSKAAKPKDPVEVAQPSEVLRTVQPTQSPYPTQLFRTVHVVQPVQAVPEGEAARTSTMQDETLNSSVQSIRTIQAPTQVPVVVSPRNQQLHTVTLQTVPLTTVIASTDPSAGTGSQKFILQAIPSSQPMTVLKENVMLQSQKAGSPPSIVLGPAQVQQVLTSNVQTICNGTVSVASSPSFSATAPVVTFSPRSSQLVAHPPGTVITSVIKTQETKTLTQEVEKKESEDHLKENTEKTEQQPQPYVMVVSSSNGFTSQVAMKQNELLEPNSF
# Outline: as §1
# EHF = target: T4, EHF (Homo sapiens, UniProt Q9NZC4 1-300)
# T4 sequence: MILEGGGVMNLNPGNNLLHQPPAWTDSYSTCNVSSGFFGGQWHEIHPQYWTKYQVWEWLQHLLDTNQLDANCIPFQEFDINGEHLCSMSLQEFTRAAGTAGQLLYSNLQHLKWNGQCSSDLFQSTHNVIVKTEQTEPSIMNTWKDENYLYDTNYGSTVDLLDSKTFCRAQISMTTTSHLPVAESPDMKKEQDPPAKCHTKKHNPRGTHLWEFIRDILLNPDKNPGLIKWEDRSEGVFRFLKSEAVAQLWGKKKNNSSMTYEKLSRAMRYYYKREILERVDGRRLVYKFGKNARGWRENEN
# Outline: as §1
# SPIB = SPIB (Homo sapiens, UniProt Q01892 1-262)
# SPIB, sequence (Q01892 whole entry): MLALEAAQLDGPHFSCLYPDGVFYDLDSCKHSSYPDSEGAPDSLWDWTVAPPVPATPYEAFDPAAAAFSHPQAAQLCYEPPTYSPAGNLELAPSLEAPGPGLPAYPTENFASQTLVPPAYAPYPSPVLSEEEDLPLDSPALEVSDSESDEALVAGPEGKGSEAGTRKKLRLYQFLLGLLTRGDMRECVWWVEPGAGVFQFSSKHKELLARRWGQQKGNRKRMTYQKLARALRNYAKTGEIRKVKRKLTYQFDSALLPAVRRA
# Outline: as §1
# FEV = target: T5, FEV (Homo sapiens, UniProt Q99581 1-238)
# T5 sequence: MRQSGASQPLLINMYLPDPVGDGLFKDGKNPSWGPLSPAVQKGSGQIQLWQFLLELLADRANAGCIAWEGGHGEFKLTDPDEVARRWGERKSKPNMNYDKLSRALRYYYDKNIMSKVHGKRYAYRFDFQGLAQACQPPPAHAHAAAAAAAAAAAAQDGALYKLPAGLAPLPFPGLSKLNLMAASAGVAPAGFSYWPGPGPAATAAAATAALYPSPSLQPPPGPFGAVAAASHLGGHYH
# Outline: as §1
# ETV5 = ETV5 (Homo sapiens, UniProt P41161 1-510)
# ETV5, sequence (P41161 whole entry): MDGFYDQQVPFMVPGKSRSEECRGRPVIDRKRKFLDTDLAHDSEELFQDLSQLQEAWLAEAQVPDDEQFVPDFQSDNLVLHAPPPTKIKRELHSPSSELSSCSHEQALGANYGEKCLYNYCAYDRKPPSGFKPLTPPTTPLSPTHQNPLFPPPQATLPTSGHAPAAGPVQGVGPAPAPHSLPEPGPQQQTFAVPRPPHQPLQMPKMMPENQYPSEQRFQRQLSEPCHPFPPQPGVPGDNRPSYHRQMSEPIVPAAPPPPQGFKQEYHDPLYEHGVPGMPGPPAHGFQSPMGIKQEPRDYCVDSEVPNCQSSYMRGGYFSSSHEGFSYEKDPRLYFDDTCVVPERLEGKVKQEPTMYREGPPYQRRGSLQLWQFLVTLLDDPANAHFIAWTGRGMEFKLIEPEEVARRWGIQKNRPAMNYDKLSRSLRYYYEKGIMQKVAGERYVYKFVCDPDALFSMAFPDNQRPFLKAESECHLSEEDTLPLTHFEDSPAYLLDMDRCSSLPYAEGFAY
# Outline: as §1
# ELF4 = ELF4 (Homo sapiens, UniProt Q99607 1-663)
# ELF4, sequence (Q99607 whole entry): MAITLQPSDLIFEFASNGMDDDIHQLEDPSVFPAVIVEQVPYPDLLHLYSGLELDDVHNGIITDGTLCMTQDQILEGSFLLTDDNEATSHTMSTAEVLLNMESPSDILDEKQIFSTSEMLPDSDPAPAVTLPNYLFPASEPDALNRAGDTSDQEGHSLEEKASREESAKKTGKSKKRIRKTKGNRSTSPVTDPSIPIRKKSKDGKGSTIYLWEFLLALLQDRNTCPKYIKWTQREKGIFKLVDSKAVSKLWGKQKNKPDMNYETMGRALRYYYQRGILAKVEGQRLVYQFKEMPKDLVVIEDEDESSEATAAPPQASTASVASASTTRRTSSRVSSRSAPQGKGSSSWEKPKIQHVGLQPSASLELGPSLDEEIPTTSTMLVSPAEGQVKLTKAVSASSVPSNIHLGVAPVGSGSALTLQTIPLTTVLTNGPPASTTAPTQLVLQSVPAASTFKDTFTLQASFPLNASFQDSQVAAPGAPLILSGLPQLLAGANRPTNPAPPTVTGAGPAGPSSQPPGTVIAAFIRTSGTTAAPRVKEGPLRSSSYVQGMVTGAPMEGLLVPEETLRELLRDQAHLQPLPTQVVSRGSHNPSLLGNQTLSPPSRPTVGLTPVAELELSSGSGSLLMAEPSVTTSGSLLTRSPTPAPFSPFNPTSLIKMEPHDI
# Outline: as §1
# ETV2 = target: T6, ETV2 (Homo sapiens, UniProt O00321 1-342)
# T6 sequence: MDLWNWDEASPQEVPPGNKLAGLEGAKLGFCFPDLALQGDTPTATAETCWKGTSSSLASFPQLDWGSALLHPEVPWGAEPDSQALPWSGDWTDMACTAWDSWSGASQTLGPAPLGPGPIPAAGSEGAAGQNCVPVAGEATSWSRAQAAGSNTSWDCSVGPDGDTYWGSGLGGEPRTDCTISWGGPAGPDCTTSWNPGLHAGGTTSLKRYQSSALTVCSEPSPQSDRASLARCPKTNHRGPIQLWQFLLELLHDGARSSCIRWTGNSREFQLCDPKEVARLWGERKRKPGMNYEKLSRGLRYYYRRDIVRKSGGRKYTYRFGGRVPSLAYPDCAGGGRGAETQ
# Outline: as §1
# ETV3L = target: T7, ETV3L (Homo sapiens, UniProt Q6ZN32 1-361)
# T7 sequence: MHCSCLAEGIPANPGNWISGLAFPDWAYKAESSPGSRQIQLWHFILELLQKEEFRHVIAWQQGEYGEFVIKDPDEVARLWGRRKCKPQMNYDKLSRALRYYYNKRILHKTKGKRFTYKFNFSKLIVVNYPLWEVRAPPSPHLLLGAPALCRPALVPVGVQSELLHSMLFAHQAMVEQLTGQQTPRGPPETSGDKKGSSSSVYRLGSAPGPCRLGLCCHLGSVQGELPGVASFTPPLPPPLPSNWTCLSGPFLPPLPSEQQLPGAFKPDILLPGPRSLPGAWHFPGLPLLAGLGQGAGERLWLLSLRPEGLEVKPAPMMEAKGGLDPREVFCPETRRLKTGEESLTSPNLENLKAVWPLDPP
# Outline: as §1
# ETS2 = target: T8, ETS2 (Homo sapiens, UniProt P15036 1-469)
# T8 sequence: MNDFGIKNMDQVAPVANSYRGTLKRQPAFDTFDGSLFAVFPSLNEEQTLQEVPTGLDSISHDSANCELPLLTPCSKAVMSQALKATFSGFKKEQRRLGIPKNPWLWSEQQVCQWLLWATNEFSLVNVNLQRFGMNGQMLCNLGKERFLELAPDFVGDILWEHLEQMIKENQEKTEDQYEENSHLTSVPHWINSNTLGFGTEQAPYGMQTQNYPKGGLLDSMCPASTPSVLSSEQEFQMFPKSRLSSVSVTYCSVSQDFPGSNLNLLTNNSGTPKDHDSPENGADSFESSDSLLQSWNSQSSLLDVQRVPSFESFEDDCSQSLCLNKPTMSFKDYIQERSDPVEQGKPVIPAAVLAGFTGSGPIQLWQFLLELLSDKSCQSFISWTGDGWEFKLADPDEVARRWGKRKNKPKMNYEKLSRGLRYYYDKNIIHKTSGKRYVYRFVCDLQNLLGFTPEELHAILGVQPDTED
# Outline: as §1
# SPDEF = target: T9, SPDEF (Homo sapiens, UniProt O95238 1-335)
# T9 sequence: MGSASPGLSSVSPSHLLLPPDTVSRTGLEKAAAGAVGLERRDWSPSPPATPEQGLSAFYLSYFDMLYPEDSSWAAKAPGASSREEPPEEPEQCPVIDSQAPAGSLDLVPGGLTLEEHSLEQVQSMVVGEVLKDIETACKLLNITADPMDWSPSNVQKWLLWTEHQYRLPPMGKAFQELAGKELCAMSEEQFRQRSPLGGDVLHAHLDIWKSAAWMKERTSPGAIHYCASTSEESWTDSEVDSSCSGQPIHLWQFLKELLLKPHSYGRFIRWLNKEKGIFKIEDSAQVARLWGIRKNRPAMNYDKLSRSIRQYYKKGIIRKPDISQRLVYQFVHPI
# Outline: as §1
# ETV3 = target: T10, ETV3 (Homo sapiens, UniProt P41162-2 1-143)
# T10 sequence: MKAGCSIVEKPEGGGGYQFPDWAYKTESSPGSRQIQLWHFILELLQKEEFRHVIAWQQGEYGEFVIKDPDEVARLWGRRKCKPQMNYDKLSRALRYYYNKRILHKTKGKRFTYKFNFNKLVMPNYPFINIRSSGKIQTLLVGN
# Outline: as §1
# ETV6 = ETV6 (Homo sapiens, UniProt P41212 1-452)
# ETV6, sequence (P41212 whole entry): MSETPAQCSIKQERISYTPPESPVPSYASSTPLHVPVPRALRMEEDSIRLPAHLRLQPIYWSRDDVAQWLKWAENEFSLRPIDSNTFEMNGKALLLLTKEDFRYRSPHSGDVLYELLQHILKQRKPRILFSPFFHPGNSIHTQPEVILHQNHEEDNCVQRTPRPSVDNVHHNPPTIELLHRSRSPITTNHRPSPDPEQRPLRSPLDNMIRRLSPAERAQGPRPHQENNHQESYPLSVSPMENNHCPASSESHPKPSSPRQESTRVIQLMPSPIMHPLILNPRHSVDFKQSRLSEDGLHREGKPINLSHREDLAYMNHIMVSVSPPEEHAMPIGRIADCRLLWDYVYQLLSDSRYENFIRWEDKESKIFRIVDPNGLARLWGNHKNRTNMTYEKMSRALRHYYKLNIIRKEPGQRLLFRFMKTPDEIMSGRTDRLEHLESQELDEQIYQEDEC
# Outline: as §1
sequence,measurement,setting,value
AGGACC,binding signal,ELK1,"1.07 fold enrichment (6-mer frequency, TF over GST control)"
same,binding signal,GABPA,"1.07 fold enrichment (6-mer frequency, TF over GST control)"
same,binding signal,ERG,"1.09 fold enrichment (6-mer frequency, TF over GST control)"
same,binding signal,ELF1,"1.06 fold enrichment (6-mer frequency, TF over GST control)"
same,binding signal,EHF,"1.02 fold enrichment (6-mer frequency, TF over GST control)"
same,binding signal,SPIB,"1.05 fold enrichment (6-mer frequency, TF over GST control)"
same,binding signal,FEV,"1.07 fold enrichment (6-mer frequency, TF over GST control)"
same,binding signal,ETV5,"1.04 fold enrichment (6-mer frequency, TF over GST control)"
same,binding signal,ELF4,"1.06 fold enrichment (6-mer frequency, TF over GST control)"
same,binding signal,ETV2,"1.18 fold enrichment (6-mer frequency, TF over GST control)"
same,binding signal,ETV3L,"1.07 fold enrichment (6-mer frequency, TF over GST control)"
same,binding signal,ETS2,"1.04 fold enrichment (6-mer frequency, TF over GST control)"
same,binding signal,SPDEF,"1.06 fold enrichment (6-mer frequency, TF over GST control)"
same,binding signal,ETV3,"1.03 fold enrichment (6-mer frequency, TF over GST control)"
same,binding signal,ETV6,"1.02 fold enrichment (6-mer frequency, TF over GST control)"
